Assay outcomes from PubChem BioAssay.
HT1080NT lethal – kills 2HG-producing HT-1080-NT fibrosarcoma cells. Potency, µM (series often up to 46.1 µM), without a hit: at the top dose activity, negative = less viability, hits mostly cytotoxic. HT-1080-NT fibrosarcoma viability, CellTiter-Glo ATP luminescence, 48 h. AID 686970. 1.6% of 360,000 active;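 note: NT is the 2HG producing partner of a matched IDH1 knockdown line; 0% = DMSO-treated cells and -100% = media-only wells without cells; nearly all actives have a fitted effect of over 55% in size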
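Viability of the 2HG-overproducing fibrosarcoma line after 48 hours of compound exposure at 37 degrees C was determined by luminescence with CellTiter-Glo, and concentration-effect curves were then fitted and categorized.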
DT40 TDP1 CPT – growth inhibition of DT40 Tdp1-/-;hTDP1 cells with camptothecin (screen for TDP1 inhibitors); chicken DT40 Tdp1-/-;hTDP1 cells + 20 nM CPT, ATP luminescence, 48 h; Potency, µM (highest dose often 46.2 µM), inactives show top-dose activity change, negative = growth inhibition, hits mostly inhibitors; 12% of 420,000 active; note: % is set by controls: 0 for no effect and ±100 for the full control effect; nearly all actives have a fitted effect of over 55% in size
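Chicken DT40 Tdp1-/- cells complemented with human TDP1, 400 cells/well, exposed to compounds plus 20 nM camptothecin for at least 48 h at 37 C; viability read as ATP content by CellTiter-Glo luminescence.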
DT40 TDP1 no CPT – qHTS for Inhibitors of human tyrosyl-DNA phosphodiesterase 1 (TDP1): qHTS in cells in absence of CPT. DT40 Tdp1-/- hTDP1 cells, no CPT, ATP luminescence, 48 h. Potency, µM (titrated, usually from 46.2 µM), without a hit: top-dose activity change, negative = growth inhibition, actives largely listed as inhibitors. 15% of 420,000 active; note: % is set by controls: 0 for no effect and ±100 for the full control effect; nearly all actives have a fitted effect of over 55% in size
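Luminescent ATP content (CellTiter-Glo) served as the growth readout. Knockout chicken DT40 cells expressing human TDP1 were exposed to compounds without camptothecin for a minimum 48 hr at 37 °C.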
TGFb SMAD3 inh – blocks TGF-b signaling; Potency, µM (doses to about 46.1 µM), inactives show at the highest dose activity, negative = inhibition, most hits filed as inhibitors; AID 588855; 1.2% of 410,000 active; HepG2 CAGA-GFP TGF-b/SMAD3 reporter, GFP fluorescence, 18 h; TGF-beta stimulated, 500 pg/mL final; note: % is set by controls: 0 for no effect and ±100 for the full control effect; nearly all actives have a fitted effect of over 65% in size
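Inhibition of TGF-beta-driven CAGA-GFP reporter expression in HEPG2 cells is measured by cellular GFP fluorescence after 18 h stimulation with 500 pg/mL recombinant TGF-beta in 1% FBS medium at 37 degrees C.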
HT1080 IDH1KD tx – toxicity to HT-1080 IDH1 knockdown cells (counter line). Potency, µM (highest dose often 46.1 µM), for the others: at the top dose activity, negative = toxicity, actives largely listed as cytotoxic. 2% of 360,000 active. HT-1080 IDH1 knockdown viability, ATP luminescence, 48 h;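 note: 0% = DMSO wells and -100% = cell-free medium wells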
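CellTiter-Glo luminescence after 48 h compound exposure at 37 degrees C of IDH1-knockdown HT-1080 cells in 5% FBS RPMI. %Activity scaled between DMSO wells and cell-free media wells, with curves fitted and assigned curve classes.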
HepG2 tox – kills HepG2 cells in TGF-b inhibitor counter-screen; HepG2 CAGA-GFP viability, ATP luminescence, 18 h; Potency, µM (highest dose often 46.1 µM), without a hit: at the highest dose activity change, negative = cytotoxicity, most hits filed as cytotoxic; 0.76% of 410,000 active
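CellTiter-Glo luminescence gave cytotoxicity after 18 hours at 37 degrees C. The cells were HepG2 CAGA-GFP in 1% FBS DMEM, stimulated with 500 pg/mL TGF-beta after compound addition. %Activity was normalised to no-cell wells (complete cell-killing) and DMSO (no toxicity), and curves were fitted and classified.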
Active calls of the source: *; ? = inconclusive; . = not tested or not shown. Rows were chosen to be rich in hits. Some 17% of all compounds tested hit in one or more screens of this group. Calls come from the whole dose curve; as a rule, active = well fitted curve in the direction sought with a large enough effect; inconclusive = small, poorly fitted or top-dose-only effect, or another doubt; inactive = no such curve, though single readings can be large; an effect the other way counts as inactive or inconclusive. Potency is the fitted concentration of half-maximal effect.

SMILES | HT1080NT lethal | DT40 TDP1 CPT | DT40 TDP1 no CPT | TGFb SMAD3 inh | HT1080 IDH1KD tx | HepG2 tox
O=S1(=O)C2CC3C=CC2(CN1Cc1ccccc1)O3 (configuration not stated) | . | . | . | 0% | . | -1%
Cn1cccc1C(=O)OCc1ccc(C(C)(C)C)cc1 | ? | ? | ? | ? | -14% | -18%
O=C(/C=C/c1cn(-c2ccccc2)nc1-c1ccc2c(c1)OCCO2)NCCO | 5% | -3% | -14% | 0% | -3% | -159%
CSc1nc(N2CCOCC2)c2ccccc2n1 | 6% | -9% | -10% | 20% | -2% | -18%
COCCSc1ncnc2c1oc1nc3c(cc12)COC(C)(C)C3 | -10% | -28% | ? | -27% | ? | -41%
COC(=O)c1ccc(-n2c(/C=C/c3cc(OC)c(OC)c(OC)c3)nc3cc(Cl)ccc3c2=O)cc1 | . | 18µM* | 15µM* | 12% | . | -1%
O=C(Nc1ccccc1)C1=C[C@@H](c2coc3ccccc3c2=O)C[C@@H](OCCCCO)O1 | 5% | ? | 9.2µM* | ? | 5% | -14%
O=C1C=CC(=O)N1 | ? | 3.3µM* | 3.3µM* | ? | ? | -71%
CCn1c(=O)n(-c2ccc(F)c(Cl)c2)c(=O)c2sc3ccccc3c21 | . | 1% | -19% | -17% | . | 5%
COc1ccc(Cl)cc1NC(=O)Cn1c(=O)n(-c2ccc(C)cc2)c(=O)c2ccc(C(=O)NCc3ccccc3Cl)cc21 | . | 4.6µM* | ? | ? | . | -7%
CCc1ccc(NC(=O)C2CCN(c3nnc(-n4c(C)ccc4C)s3)CC2)cc1 | . | 16µM* | 23µM* | . | . | -28%
CC1(C(=O)NS(=O)(=O)c2ccc(Cl)s2)CCN1C(=O)C1CCCCC1 (configuration not stated) | 13% | 5% | 7.3µM* | 1% | 0% | -5%
CCCOc1ccccc1-n1sc2c(c1=S)-c1cc(OC)cc3c1N(C(=O)C3=O)C2(C)C | ? | 16µM* | 16µM* | ? | ? | -34%
Cc1ccn2c(=O)nc(SCC(=O)Nc3ccc4c(c3)OCCO4)nc2c1 | -9% | ? | ? | -2% | -15% | 0%
Cc1ccc2cccc(OCc3cccc([N+](=O)[O-])c3)c2n1 | 0% | 10% | -9% | -5% | 0% | -19%
COc1cc(CN2CCN(C(=O)c3ccc(-c4ccccc4)cc3)CC2)cc(OC)c1OC | -22% | 21µM* | 26µM* | -14% | -23% | -9%
COc1ccccc1C(c1nnnn1Cc1ccccc1)N1CCN(C2CCCC2)CC1 (configuration not stated) | 0% | ? | ? | 0% | -1% | 1%
CCN(CC)CCN(C(=O)CCS(=O)(=O)c1ccccc1)c1nc2cc(OC)c(OC)cc2s1 | 6% | ? | ? | ? | 13% | -34%
CCOC(=O)CSc1nc2ccccc2c(=O)n1Cc1ccco1 | -1% | -1% | -10% | -17% | 0% | -2%
O=C(NCc1ccccc1)c1cc(C2COCCN2C(=O)CCc2ccccc2)on1 (configuration not stated) | 21% | 7% | -16% | 5% | 10% | 1%
COc1ccc(CN2CCN(Cc3cc(=O)oc4cc(C)ccc34)CC2)c(OC)c1OC | -24% | 26µM* | 16µM* | ? | ? | -21%
COc1ccc(-n2c(O)c(/C=N/NS(=O)(=O)c3ccc(C)cc3)c3ccccc3c2=O)cc1OC | -9% | 18µM* | 16µM* | 143% | -18% | 20%
O=c1oc2ccc3ccccc3c2cc1-c1nnc(Nc2cccc(F)c2)s1 | . | -10% | -20% | -26% | . | -3%
O=C(N/N=C/c1ccccc1)c1n[nH]c2c1CCCC2 | ? | ? | ? | -34% | ? | -15%
Cc1cccc(C)c1Nc1nnc(SCC(=O)c2ccc(Br)s2)s1 | -7% | ? | 16µM* | ? | -10% | -15%
SMILES | HT1080NT lethal | DT40 TDP1 CPT | DT40 TDP1 no CPT | TGFb SMAD3 inh | HT1080 IDH1KD tx | HepG2 tox
CC(C)Cc1ccccc1S(N)(=O)=O | 13% | -7% | -7% | -1% | 11% | -37%
Cc1csc(=O)n1CCC(=O)NCc1ccc(F)cc1 | 2% | -4% | 19% | 6% | 6% | 5%
CC(=O)c1ccc(NC(=O)CSc2nc(=O)n(Cc3ccncc3)c3c2CCC3)cc1 | . | -5% | -3% | -5% | . | -2%
Cc1ccc(CNS(=O)(=O)c2cc3[nH]c(=O)c(=O)[nH]c3cc2C)cc1 | . | 6% | -5% | -16% | . | -4%
CCc1ccc(S(=O)(=O)N(C(=O)c2ccncc2)c2ccc3oc(C)c(C(=O)OC)c3c2)cc1 | . | 2.9µM* | 2.6µM* | ? | . | -62%
CCCCn1c(Oc2cccc(C(=O)OC)c2)nc2c1c(=O)n(C)c(=O)n2C | . | -15% | 3% | -9% | . | -52%
O=C(c1ccc(N2C(=O)C3C4CC(C(Br)C4Br)C3C2=O)cc1)N1CCCCC1 (configuration not stated) | 2% | 9% | -5% | 7% | 21% | -12%
O=C1c2ccccc2C(=O)N1c1nc(-c2ccc(F)cc2)cs1 | . | -8% | ? | 42% | . | 6%
